Results filed as inconclusive are left out. The source made the active and inactive calls. The call rests on the fitted dose curve.
On the % scale 0 is the no-effect control and ±100 the full control effect.

This assay can be described thus: qHTS assay to identify small molecule agonists of the hypoxia (HIF-1) signaling pathway - cell viability counter screen (AID 1224844). Further: nearly all actives have a fitted effect of over 50% in size. Conditions: HRE-bla ME-180 viability, CellTiter-Glo luminescence, 17 h; series mostly up to 76.8 µM; activity change, negative = cytotoxicity: at the top concentration. The source says: National Center for Advancing Translational Sciences [NCATS]
NIH Chemical Genomics Center [NCGC]
U.S. Environmental Protection Agency [EPA]
National Institutes of Environmental Health Sciences [NIEHS]
National Toxicology Program [NTP]
U.S. Food and Drug Administration [FDA]
Hypoxia-inducible factor-1 (HIF-1) is the major hypoxia-regulated transcription factor that controls cellular responses to low oxygen concentration. HIF-1 is composed of two subunits: hypoxia responsive HIF-1-alpha and constitutively expressed HIF-1-beta, which is also known as aryl hydrocarbon receptor nuclear translocator. During hypoxic conditions, HIF-1-alpha heterodimerizes with HIF-1-beta and translocates into the nucleus where the HIF-1 complex binds to the hypoxia-response element (HRE) and activates expression of target genes such as VEGF (vascular endothelial growth factor). The HIF-1 pathway is essential to normal growth and development, and is involved in the pathophysiology of cancer, inflammation, and ischemia.
Using a beta-lactamase reporter-gene under control of the hypoxia response element, a cell-based assay [CellSensor(TM) HRE-bla ME-180 from Life Technologies, Carlsbad, CA] was used to measure hypoxia-induced signaling. Tox21 10K library compounds were measured for their ability to induce the reporter gene activity. The cytotoxicity of the Tox21 compound library against HRE-bla ME-180 cell line was tested in parallel by measuring cell viability using CellTiter-Glo assay (Promega, Madison, WI) in the same assay wells.
Tox21 Assay Protocol Summary:
HRE-bla ME-180 cells were dispensed at 2,000 cells per well in 6 uL of assay medium containing 0.5% dialyzed FBS into black wall/clear-bottom 1536-well plates using a Multidrop Combi (Thermo Scientific, Waltham, MA) dispenser. After the assay plates were incubated at 37C and 5% CO2 for 5 hrs, 23 nL of compounds dissolved in DMSO, positive controls or DMSO only was transferred to each well of the assay plate using a Pintool station (Kalypsys, San Diego, CA). The assay plates were incubated at 37C and 5% CO2 for 17 hrs. One uL of LiveBLAzerTM B/G FRET substrate (CCF4-AM) (Life Technologies) was added to each well using a Flying Reagent Dispenser (FRD, Aurora Discovery, San Diego, CA). After 2 hr incubation at room temperature, fluorescence intensity (405 nm excitation, 460 nm and 530 nm emissions) was measured using an Envision plate reader (PerkinElmer, Shelton, CT). For cytotoxicity, 4 ul/well of CellTiter-Glo reagent was added into the assay plates using an FRD. After 30 min incubation at room temperature, the luminescence intensity was measured using a ViewLux plate reader (PerkinElmer).
In general terms: Quantitative high-throughput screening tests each substance at several concentrations.
Consider `CCc1ccccc1CC`, for which the compound was classed as inactive.
Turning to `N#Cc1ccccc1`, the compound was called inactive.
Still for that read-out and setting: the entry for `CC(=O)CCC=C(C)C` is “inactive”.
Same read-out and setting: under `COc1ccccc1OCC(O)CO` (stereo not given) stands “inactive”; under `O=C1C(c2[nH]c3ccccc3c2O)=Nc2ccccc21`, “inactive”.
Same read-out and setting: under `CCCCCCO` stands “inactive”; under `CCCCC(C=O)CC` (stereo not given), “inactive”.
Regarding `CC(=O)OCc1ccccc1`, the result was inactive.
The same measure, in the same setting: the entry for `O=C(O)c1ccccc1C(=O)O` is “inactive”; for `C[C@]12CC[C@@H]3c4ccc(O)cc4CC[C@H]3[C@@H]1C[C@@H](O)[C@@H]2O` it is “inactive”.
Still for that read-out and setting: under `O=C1CCCC1` stands “inactive”; under `CNC(=O)Oc1ccc2c(c1)[C@]1(C)CCN(C)[C@@H]1N2C`, “inactive”.
The same measure, in the same setting: under `CCCCCC(=O)O` stands “inactive”.
As to `Cc1ccc2ncccc2c1`, the compound was called inactive.
Same read-out and setting: under `CN/C(=C\[N+](=O)[O-])NCCSCc1csc(CN(C)C)n1` stands “inactive”; under `CCNc1cccc(C)c1`, “inactive”; under `CC(=O)OC1CC(C)OC(C)O1` (stereo not given), “inactive”.
On the same count and under the same terms, under `NCCNCCN` stands “inactive”.
Same read-out and setting: under `CC1(C)OC[C@@H]2O[C@@]3(C(=O)O)OC(C)(C)O[C@H]3[C@@H]2O1` stands “inactive”; under `CCNc1ccccc1`, “inactive”; under `CC1(C)S[C@@H]2[C@H](NC(=O)COc3ccccc3)C(=O)N2[C@H]1C(=O)O`, “inactive”.
Regarding `O=C(O)c1ccc(C(=O)O)c(C(=O)O)c1`, the outcome was inactive.
Regarding `CCCCCCCCCCCCCCCCO`, the outcome was inactive.
On to `CC(C)(C)c1cc(Cc2cc(C(C)(C)C)c(O)c(C(C)(C)C)c2)cc(C(C)(C)C)c1O`, for which the result was inactive.
As for `Clc1ccccn1`, the compound was called inactive.
On the same count and under the same terms, the entry for `CC(C)c1cccc(C(C)C)c1` is “inactive”; for `COc1ccc(C)cc1N` it is “inactive”.
Still for that read-out and setting: the entry for `O=S(=O)(O)c1ccccc1` is “inactive”; for `CC(C)CC(=O)CC(C)CC(C)C` (stereo not given) it is “inactive”.
Consider `CCO[Si](CCCN)(OCC)OCC`, for which the “activity change, negative = cytotoxicity” value is -0.329% (inactive).
As for `CCOCC(=O)O`, the outcome was inactive.
Still for that read-out and setting: the entry for `CCCCCCCO` is “inactive”; for `Nc1ccc(Cl)c(N)c1` it is “inactive”.
Same read-out and setting: under `CCOC(=O)c1ccc(N)cc1` stands “inactive”.
The same measure, in the same setting: the entry for `CC(=O)c1ccc(O)cc1` is “inactive”.
For `CCNC(=S)NCC`, the “activity change, negative = cytotoxicity” value was 11.2% (inactive).
Take `CC(C)OC(=O)COc1ccc(Cl)cc1Cl`: the outcome was inactive.
Take `O=C(O)CCCCCCCCC(=O)O`: the call was inactive.
On the same count and under the same terms, the entry for `C=C(C)CNCC` is “inactive”.
Regarding `Brc1ccc(Br)c(Br)c1`, the “activity change, negative = cytotoxicity” value is -4.3% (inactive).
